In PubChem BioAssay (NCI):
About 79,000 compounds went through this panel and 15% of them were active in at least one assay; those are over-represented in the sample as a whole. Activity calls are given as the source filed them. No stated cut-off is given here; in the data, active means growth inhibition above about 70%; inactive means the rest.

Assays:
[1] = NCI Yeast Anticancer Drug Screen. Data for the mlh1 strain (AID 171);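 further: 0% = growth of vehicle-treated control cultures of the same strain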; conditions: S. cerevisiae mlh1 strain growth inhibition, active compounds read high
Summary of the method: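 Vehicle-normalised growth inhibition of a repair- or checkpoint-altered yeast strain following compound treatment.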

[2] = NCI Yeast Anticancer Drug Screen. Data for the sgs1 strain (AID 173);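 further: 0% = growth of vehicle-only control cultures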; conditions: S. cerevisiae sgs1 mutant, active compounds read high
Summary of the method: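 Screen format: yeast with repair or checkpoint alterations, compound exposure, growth read relative to vehicle.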

[3] = NCI Yeast Anticancer Drug Screen. Data for the mlh1 rad18 strain (AID 175); conditions: S. cerevisiae mlh1 rad18 strain growth inhibition, active compounds read high
Summary of the method: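 Vehicle-treated cultures served as the reference for growth inhibition in a yeast strain carrying DNA damage repair alterations exposed to each compound.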

[4] = NCI Yeast Anticancer Drug Screen. Data for the rad18 strain (AID 177); conditions: S. cerevisiae rad18 mutant growth inhibition, active compounds read high
Summary of the method: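 Test articles were incubated with altered yeast defective in DNA damage repair. Results are given as inhibition of growth versus vehicle.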

[5] = NCI Yeast Anticancer Drug Screen. Data for the rad52 strain (AID 147);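 further: 0% = growth of vehicle-treated control cultures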; conditions: S. cerevisiae rad52 mutant growth inhibition, active compounds read high
Summary of the method: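 Vehicle-treated cultures served as the reference for growth inhibition of compound-exposed yeast bearing a DNA repair mutation.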

[6] = NCI Yeast Anticancer Drug Screen. Data for the wt1 strain (AID 149);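 further: 0% = growth of vehicle-treated wt1 cultures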; conditions: S. cerevisiae wt1 strain (SPY 50644) growth inhibition, active compounds read high
Summary of the method: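 wt1 strain grown with compound or vehicle; inhibition taken from the growth difference.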

[7] = NCI Yeast Anticancer Drug Screen. Data for the rad50EPP+ strain (AID 151);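 further: 0% = growth of vehicle-treated control cultures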; conditions: S. cerevisiae rad50 mutant strain, active compounds read high
Summary of the method: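 In this screen, rad50EPP+ yeast were exposed to compounds. Growth inhibition was scored against vehicle-treated controls.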

[8] = NCI Yeast Anticancer Drug Screen. Data for the mgt1 strain (AID 153); conditions: S. cerevisiae mgt1 mutant growth inhibition, active compounds read high
Summary of the method: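 mgt1 strain exposed; growth vs vehicle control recorded as inhibition.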

[9] = NCI Yeast Anticancer Drug Screen. Data for the rad50 strain (AID 155);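 further: 0% = growth of vehicle-only cultures of the same strain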; conditions: S. cerevisiae rad50 strain growth inhibition, active compounds read high
Summary of the method: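 DNA repair mutant yeast, compound exposure, growth read-out; inhibition is taken relative to vehicle.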

[10] = NCI Yeast Anticancer Drug Screen. Data for the mec2-1 strain (AID 157); conditions: S. cerevisiae mec2-1 strain, active compounds read high
Summary of the method: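 Vehicle-treated cultures served as reference for growth inhibition of compound-exposed mec2-1 yeast.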

[11] = NCI Yeast Anticancer Drug Screen. Data for the rad14 strain (AID 159);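 further: 0% = growth of vehicle-treated control cultures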; conditions: S. cerevisiae rad14 strain growth inhibition, active compounds read high
Summary of the method: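 DNA repair-defective yeast, compound-exposed; % growth inhibition derived by comparison with vehicle-treated controls.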

[12] = NCI Yeast Anticancer Drug Screen. Data for the sgs1 mgt1 strain (AID 161);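 further: 0% = growth of cultures given vehicle only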; conditions: S. cerevisiae sgs1 mgt1 strain, active compounds read high
Summary of the method: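 Read-out: growth inhibition vs vehicle controls. Cells: mutant yeast strain deficient in DNA damage repair.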

[13] = NCI Yeast Anticancer Drug Screen. Data for the CLN2oe strain (AID 163);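 further: 0% = growth of vehicle-only control cultures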; conditions: S. cerevisiae CLN2oe strain, active compounds read high
Summary of the method: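 Inhibition relative to vehicle-treated yeast is reported. Cells: strain with genetic alteration in cell-cycle control, grown with compound.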

[14] = NCI Yeast Anticancer Drug Screen. Data for the cln2 rad14 strain (AID 165);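 further: 0% = growth equal to vehicle treated cultures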; conditions: S. cerevisiae cln2 rad14 strain, active compounds read high
Summary of the method: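 Each compound was tested on cln2 rad14 yeast. Inhibition of growth was calculated against vehicle-exposed controls.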

[15] = NCI Yeast Anticancer Drug Screen. Data for the bub3 strain (AID 167); conditions: S. cerevisiae bub3 mutant strain, active compounds read high
Summary of the method: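 In this screen, a yeast mutant lacking normal mitotic checkpoint function is challenged with compound. Relative growth versus vehicle gives the inhibition value.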

[16] = NCI Yeast Anticancer Drug Screen. Data for the wt2 strain (AID 169);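 further: 0% = growth of vehicle-treated yeast cultures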; conditions: S. cerevisiae wt2 strain growth inhibition, active compounds read high
Summary of the method: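 Inhibition of yeast growth was determined after compound treatment, normalised to controls receiving only vehicle.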

[17] = at 5.0 µM (retest, dose inferred, filed as 0.5)
[18] = at 50.0 µM (retest, dose inferred, filed as 5.0)

Measured: growth inhibition

C(=N/NC1=NCCN1)/c1c2ccccc2c(/C=N\NC2=NCCN2)c2ccccc12
active: [1]; at 33.0 µM 73% | [1]; at 100.0 µM 90% | [2]; at 33.0 µM 81% | [2]; at 100.0 µM 92% | [3]; [18] 83% | [4]; at 33.0 µM 78% | [4]; at 100.0 µM 92%
inactive: [1]; at 1.2 µM 11% | [1]; at 3.7 µM 16% | [1]; at 11.0 µM 21% | [2]; at 1.2 µM 0% | [2]; at 3.7 µM 8% | [2]; at 11.0 µM 22% | [3]; [17] -14% | [4]; at 1.2 µM -3% | [4]; at 3.7 µM -6% | [4]; at 11.0 µM 4%

CN(C)CCN1C(=O)c2cccc3cc([N+](=O)[O-])cc(c23)C1=O
active: [5]; at 33.0 µM 90% | [5]; at 100.0 µM 93% | [7]; at 100.0 µM 83% | [9]; at 33.0 µM 87% | [9]; [18] 93% | [9]; at 50.0 µM 72.6% | [9]; at 100.0 µM 94% | [4]; at 100.0 µM 80%
inactive: [5]; at 1.2 µM 22% | [5]; at 3.7 µM 58% | [5]; at 11.0 µM 63% | [6]; at 1.2 µM 16% | [6]; at 3.7 µM 0% | [6]; at 11.0 µM -9% | [6]; at 33.0 µM -4% | [6]; at 100.0 µM 23% | [7]; at 1.2 µM 13% | [7]; at 3.7 µM 25% | [7]; at 11.0 µM 28% | [7]; at 33.0 µM 66% | [8]; at 1.2 µM -11% | [8]; at 3.7 µM -13% | [8]; at 11.0 µM 4% | [8]; at 33.0 µM 5% | [8]; at 100.0 µM 68% | [9]; at 1.2 µM 13% | [9]; at 3.7 µM 35% | [9]; [17] 28% | [9]; at 11.0 µM 52% | [10]; at 1.2 µM -4% | [10]; at 3.7 µM 2% | [10]; [17] 2% | [10]; at 11.0 µM -9% | [10]; at 33.0 µM -6% | [10]; [18] 13% | [10]; at 50.0 µM 7.05% | [10]; at 100.0 µM 48% | [11]; at 1.2 µM 2% | [11]; at 3.7 µM 6% | [11]; at 11.0 µM 12% | [11]; at 33.0 µM -1% | [11]; at 100.0 µM 34% | [12]; [17] 11% | [12]; [18] 51% | [12]; at 50.0 µM -10.9% | [13]; at 1.2 µM 18% | [13]; at 3.7 µM 28% | [13]; at 11.0 µM 41% | [13]; at 33.0 µM 36% | [13]; at 100.0 µM 69% | [14]; [17] 5% | [14]; [18] 38% | [14]; at 50.0 µM -26.2% | [15]; at 1.2 µM -1% | [15]; at 3.7 µM 16% | [15]; [17] -6% | [15]; at 11.0 µM 21% | [15]; at 33.0 µM 18% | [15]; [18] 21% | [15]; at 50.0 µM -4.65% | [15]; at 100.0 µM 47% | [16]; at 1.2 µM -3% | [16]; at 3.7 µM 0% | [16]; at 11.0 µM -1% | [16]; at 33.0 µM 1% | [16]; at 100.0 µM 30% | [1]; at 1.2 µM 14% | [1]; at 3.7 µM 1% | [1]; at 11.0 µM -13% | [1]; at 33.0 µM 0% | [1]; at 100.0 µM 60% | [2]; at 1.2 µM -24% | [2]; at 3.7 µM -2% | [2]; at 11.0 µM 8% | [2]; at 33.0 µM 12% | [2]; at 100.0 µM 61% | [3]; [17] 6% | [3]; [18] 45% | [4]; at 1.2 µM 10% | [4]; at 3.7 µM 16% | [4]; at 11.0 µM 17% | [4]; at 33.0 µM 25%

Cc1cc(N=C2C=CC(=[N+](C)C)C=C2)c(N)cc1N
inactive: [5]; at 1.2 µM -7% | [5]; at 3.7 µM -9% | [5]; at 11.0 µM 15% | [5]; at 33.0 µM 45% | [6]; at 1.2 µM 12% | [6]; at 3.7 µM 15% | [6]; at 11.0 µM 23% | [6]; at 33.0 µM 52% | [7]; at 1.2 µM -8% | [7]; at 3.7 µM -6% | [7]; at 11.0 µM -5% | [7]; at 33.0 µM 9% | [7]; at 100.0 µM 47% | [8]; at 1.2 µM 4% | [8]; at 3.7 µM 15% | [8]; at 11.0 µM 28% | [8]; at 33.0 µM 52% | [9]; at 1.2 µM -2% | [9]; at 3.7 µM 1% | [9]; [17] 54% | [9]; at 11.0 µM 15% | [9]; at 33.0 µM 52% | [9]; [18] 61% | [9]; at 50.0 µM 46.4% | [10]; at 1.2 µM -16% | [10]; at 3.7 µM -13% | [10]; [17] 50% | [10]; at 11.0 µM -3% | [10]; at 33.0 µM 23% | [10]; at 50.0 µM 45.3% | [10]; at 100.0 µM 59% | [11]; at 1.2 µM -20% | [11]; at 3.7 µM -19% | [11]; at 11.0 µM 8% | [11]; at 33.0 µM 46% | [12]; [17] -18% | [12]; [18] 65% | [12]; at 50.0 µM 63.8% | [13]; at 1.2 µM 35% | [13]; at 3.7 µM 35% | [13]; at 11.0 µM 32% | [13]; at 33.0 µM 28% | [13]; at 100.0 µM 67% | [14]; [17] 59% | [14]; [18] 57% | [14]; at 50.0 µM 39.7% | [15]; at 1.2 µM 4% | [15]; at 3.7 µM 7% | [15]; [17] 31% | [15]; at 11.0 µM 34% | [15]; at 33.0 µM 54% | [15]; [18] 21% | [15]; at 50.0 µM 62.6% | [16]; at 1.2 µM -9% | [16]; at 3.7 µM 22% | [16]; at 11.0 µM -15% | [16]; at 33.0 µM 22% | [16]; at 100.0 µM 62% | [1]; at 1.2 µM 1% | [1]; at 3.7 µM 2% | [1]; at 11.0 µM -2% | [1]; at 33.0 µM 31% | [1]; at 100.0 µM 61% | [3]; [17] 28% | [3]; [18] 56% | [3]; at 50.0 µM 53.5% | [4]; at 1.2 µM -2% | [4]; at 3.7 µM -4% | [4]; at 11.0 µM 7% | [4]; at 33.0 µM 21% | [4]; at 100.0 µM 61%
active: [5]; at 100.0 µM 72% | [6]; at 100.0 µM 75% | [8]; at 100.0 µM 75% | [9]; at 100.0 µM 71% | [10]; [18] 70% | [11]; at 100.0 µM 70% | [15]; at 100.0 µM 75%
